Active and inactive are the calls of the source.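 The calls were made as follows: active = fluorescence slope after compound addition differing from the mean of all screened samples at 99.7% confidence, in either direction; inactive = the rest.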
What follows are compounds tested against Alpha-2C adrenergic receptor (Homo sapiens) (UniProt P18825) (assay: modulators of alpha2C/GIRK thallium flux, primary screen, cell-based, HEK293 alpha2C/GIRK1/2 (AID 624;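 also: slope of fluorescence ratio to pre-addition baseline per second over 15 to 24 s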)). Conditions: thallium flux BTC fluorescence, at 10 µM, actives lie on both sides.
Alpha-2C adrenergic receptor (Homo sapiens), sequence (P18825 whole entry, looked up): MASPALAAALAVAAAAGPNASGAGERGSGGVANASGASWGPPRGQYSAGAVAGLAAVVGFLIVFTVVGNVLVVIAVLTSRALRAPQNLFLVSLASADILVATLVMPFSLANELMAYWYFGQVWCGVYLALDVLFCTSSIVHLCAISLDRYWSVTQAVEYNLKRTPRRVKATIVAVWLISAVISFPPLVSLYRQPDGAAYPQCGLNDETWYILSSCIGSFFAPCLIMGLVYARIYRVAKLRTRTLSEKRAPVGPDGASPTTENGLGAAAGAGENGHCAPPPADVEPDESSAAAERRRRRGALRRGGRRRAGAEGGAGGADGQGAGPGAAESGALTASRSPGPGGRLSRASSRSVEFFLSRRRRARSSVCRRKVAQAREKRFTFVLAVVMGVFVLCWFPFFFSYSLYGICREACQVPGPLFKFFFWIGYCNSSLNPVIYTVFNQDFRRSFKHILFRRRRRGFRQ

slope, inactive:
CC(C)(Oc1ccc(Cl)cc1)C(=O)NCc1ccncc1 0.00503
Cc1ccc(C)c(S(=O)(=O)NCc2cccnc2)c1 0.00658
Cc1cc(-c2ccccc2)c(C#N)c(N)n1 0.00466
CCCCCc1c(C)nc(SCC(=O)O)[nH]c1=O 0.00694
COC(=O)c1ccc(NC(=O)C(C)N2C(=O)c3ccccc3C2=O)cc1 (stereo not given) 0.0058
O=C(Nc1cccnc1)c1cccc(NC(=O)c2ccco2)c1 0.00622
Cc1ccnc(NC(=O)CCC(=O)N(CC(=O)NC(C)(C)C)C2CCCC2)c1 0.00587
COCCNC(=O)CN(C)S(=O)(=O)c1ccc(Br)cc1 0.00533
CC(=O)NC(C)c1nc2ccccc2n1C(C)C (stereo not given) 0.00604
COC(=O)C1CCN(C(=O)c2sc3nc(-c4ccc(F)cc4)cn3c2C)CC1 0.00421
CC(Sc1nnnn1C)C(=O)Nc1ccc(Oc2ccccc2)cc1 (stereo not given) 0.00778
c1ccc(Cn2nnnc2C(c2cccs2)N2CCSCC2)cc1 (stereo not given) 0.00524
Cn1c(=O)[nH]c(=O)c2c1nc(NCCCn1ccnc1)n2Cc1cccc(Br)c1 0.006
CCOC(=O)N1CCN(C(=O)c2c(-c3ccccc3)noc2C)CC1 0.00537
COc1ccc2c(c1OC)C(=O)N(c1ccc3c(c1)CCC3)C2=O 0.00573
Cc1ccc(NC(=O)C2CCCN(S(=O)(=O)c3cnc[nH]3)C2)cc1C (stereo not given) 0.00769
O=C(Cn1ncc2c1-c1ccccc1OC2)N1CCN(c2ccccn2)CC1 0.00617
C/C=C/c1ccc(OCCn2cncn2)c(OC)c1 0.00659
Cc1c(C(=O)OC2CCCCC2)[nH]c2c1C(=O)CC(C)(C)C2 0.00193
COc1ccccc1N1C(=O)CC(Sc2nc(C)cc(C)n2)C1=O (stereo not given) 0.0075
Cc1nc(SCCC(=O)O)c2ccccc2n1 0.00515
Nc1sccc1C(=O)c1ccc(Cl)cc1 0.00277
Cc1ccccc1Cn1ccc(NC(=O)c2onc(C)c2Cl)n1 0.00472
Nc1c(C(=O)NCCN2CCOCC2)c2nc3ccccc3nc2n1-c1ccc2c(c1)OCO2 0.00388
Cc1cc(C(=O)Nc2nc3c(s2)CCCC3)cs1 0.00523
COC(=O)CNc1nc(C2CC2)nc2c1nnn2Cc1ccccc1Cl 0.00514
CCN1CCN(C(c2ccc(F)cc2)c2nnnn2Cc2cccs2)CC1 (stereo not given) 0.00582
O=C1CN(c2nc3ccccc3n3cnnc23)CC(=O)N1CCc1ccccc1 0.00474
O=S(=O)(c1ccc(S(=O)(=O)N2CCN3CCCC3C2)cc1)N1CCCC1 (stereo not given) 0.00601
O=C1CC(c2cccc(Cl)c2)Cc2nc(N3CCN(c4ccccc4)CC3)ncc21 (stereo not given) 0.00428
CCC1SC2=NC(C)=C(C(=O)OC)C(c3ccc(C)cc3)N2C1=O (stereo not given) 0.0061
O=C(CN1CCC(NC(=O)c2ccc(F)cc2)CC1)NCc1ccccc1F 0.00564
COC(=O)C(C)NC(=O)C12CC3CC(CC(C3)C1)C2 (stereo not given) 0.0064
Cc1ccc(S(=O)(=O)NC(=O)c2cc(C)n(CCCn3ccnc3)c2C)cc1 0.00417
O=S(=O)(NCC(c1cccnc1)N1CCN(c2ccccc2)CC1)c1cc(F)ccc1F (stereo not given) 0.00657
COc1ccc2ccccc2c1CN1CCN(C)CC1 0.00594
CCOC(=O)/C=C1\CC(=O)Nc2nonc2N1 0.00414
CCn1ncc(Cl)c1C(=O)Nc1ccncc1 0.00342
Cn1c(=O)cc(OCC(=O)NCCCN2CCN(c3cccc(Cl)c3)CC2)c2ccccc21 0.00636
CCOc1cc(C(=O)N(C)Cc2cc3cc(OC)ccc3[nH]c2=O)cc(OCC)c1OCC 0.00515

— PubChem BioAssay
